# Measurements reported in PubChem BioAssay AID624483 (NMMLSC, 2012).
# Hit rate of the full screen: of about 360,000 compounds, about 11,000 (3.1%) were called active. Another 2% or so got no clear call; they are omitted. Rule as the data show it: active = fluorescence intensity above about 16000; inconclusive = no clear call, values can overlap the other calls; inactive = below that. For the sample, actives were picked, then their nearest neighbours and some compounds at random.
# Assay: counter-screen for toxin protease inhibitors: compound fluorescence, primary screen, artefact control for toxin protease inhibitor project, biochemical, multiplex microsphere, HTS (AID 624483)
# Conditions: compound autofluorescence counterscreen, microsphere flow cytometry; stronger effect = higher value
row,SMILES,fluorescence intensity
1,CCOC(=O)c1cc2c(ccn2C)n1CC(=O)N1CCC(C)CC1,4040 (inactive)
2,CC(C)(C)C1C/C(=C/c2ccco2)C(=O)/C(=C/c2ccco2)C1 (stereo unspecified),3920 (inactive)
3,OC[C@@H]1CN(Cc2cccs2)C[C@H](n2cnc3c(NC4CCCC4)ncnc32)O1,4050 (inactive)
4,O=C(O)C(c1cccs1)C1(O)CCCCC1 (stereo unspecified),3860 (inactive)
5,CC(=O)c1cccc(NC(=O)c2cc(C)nn2-c2ccccc2)c1,3940 (inactive)
6,CC1CCC(NS(=O)(=O)c2ccc3c(c2)CC(=O)N3)CC1 (stereo unspecified),6000 (inactive)
7,O=C1C2(c3ccccc3)CN(CCCO)CC1(c1ccccc1)CN(CCCO)C2,10600 (inactive)
8,Cc1onc(-c2ccccc2)c1-c1nnc(COC(=O)c2ccc(N(C)C)cc2)o1,3380 (inactive)
9,COc1cncc(-c2cnc3sc(NCCc4ccccn4)nn23)c1,3330 (inactive)
10,CCCCSc1[nH]c(=O)c(C(=O)OCC)cc1C#N,23400 (active)
11,O=C(NC1CCCCCC1)c1cccnc1Sc1ccc(Cl)cc1,2130 (inactive)
12,Cc1cc(C)n2c(Nc3c(C)cccc3C)c(CCc3ccccc3)nc2n1,5430 (inactive)
13,CCc1nc2c(OCCOc3ccccc3)cccn2c1N(C=O)Cc1ccc(OC)cc1,3280 (inactive)
14,CCOc1cc(-c2nc3cc(C)ccn3c2NCC2CCCO2)ccc1O (stereo unspecified),4290 (inactive)
15,Cc1cccc(C)c1NC(=O)CN1CCN(c2ccc(F)cc2)CC1,5760 (inactive)
16,Nc1nc2c(ncn2[C@@H]2O[C@H](CNS(=O)(=O)N3CCc4ccccc4C3)[C@@H](O)[C@H]2O)c(=O)[nH]1,5780 (inactive)
17,CC1CCCCC1NC(=O)CSc1nnc(-c2ccncc2)n1CCCN(C)C (stereo unspecified),4240 (inactive)
18,CN(C)/C=C(\C#N)C(=O)c1cccnc1Oc1ccc(F)cc1F,24800 (active)
19,O=C(Nc1ccc2sc3ccccc3c(=O)c2c1)c1ccccc1Cl,2540 (inactive)
20,CCN(CC)c1ccc(NC(=O)CCc2nnc3ccc(N4CCCCC4)nn23)c(C)c1,4470 (inactive)
21,O=C(CC1Nc2ccccc2NC1=O)Nc1ccccc1 (stereo unspecified),3710 (inactive)
22,O=C(Nc1cccc(C(=O)NC2CC2)c1)c1ccc(F)c(S(=O)(=O)N2CCOCC2)c1,6040 (inactive)
23,CSc1ccc(CCNC(=O)CS(=O)(=O)Cc2nc(-c3ccccc3F)oc2C)cc1,5680 (inactive)

row,SMILES,fluorescence intensity
1,C[C@@H]1CC2=C(C(=O)OC(C)(C)O2)[C@@H](C2CC2)O1,5730 (inactive)
2,CCOC(=O)C1C(=O)NC(N2CCN(c3ccccc3)CC2)=NC1c1ccco1 (stereo unspecified),23400 (active)
3,CC(C)(C)OC(=O)N[C@H](C(=O)OC(C)(C)C)c1ccc(Br)cc1,3740 (inactive)
4,CC1(C)CC(=O)C=C(NCc2ccncc2)C1,16700 (active)
5,CCSc1nc(-c2ccc(OC)cc2)cc(-c2ccc(OC)cc2)c1C#N,9530 (inactive)
6,COc1ccc(C2=NS(=O)(=O)N(C)C(C(=O)N3CCCCC3)=C2)cc1,5200 (inactive)
7,COc1ccc(C(=O)CN(C(=O)c2ccc(Cl)cc2)N2C(=O)c3ccccc3C2=O)cc1,17500 (active)
8,CCCc1[nH]nc2c1C(c1ccc(Br)s1)C(C#N)=C(N)O2 (stereo unspecified),2790 (inactive)
9,CC(=O)c1ccc(NC(=O)Cn2c(=O)oc3ccccc32)cc1,3040 (inactive)
10,Cc1ccccc1NC(=O)CSc1ccc2nnc(-c3ccccn3)n2n1,6840 (inactive)
11,O=C1[C@@H](c2ccccc2)[C@@H](c2ccccc2)N1c1cccnc1,3340 (inactive)
12,Cc1ccn(-c2cccc(-n3ccc(C)n3)n2)n1,2160 (inactive)
13,COc1cc(Cl)c(C)cc1NC(=O)CSc1nnc(-c2cccnc2)n1Cc1ccco1,20700 (active)
14,CN(c1cccc(NC(=O)c2ccc(CN3CCc4ccccc4C3)cc2)c1)S(C)(=O)=O,3600 (inactive)
15,O=C(O)CCC(=O)N(Cc1ccco1)c1nc(-c2ccccc2)cs1,22500 (active)
16,CC1CCN(C(=O)c2ccc(S(=O)(=O)Cc3cc(F)ccc3F)c([N+](=O)[O-])c2)CC1,2510 (inactive)
17,O=C(CSc1nnc(-c2cnccn2)n1Cc1ccco1)c1ccc(Cl)c(Cl)c1,9950 (inactive)
18,O=C1/C(=C/c2ccc3c(c2)OCO3)Oc2cc(OCC(=O)N3CC(O)C[C@H]3C(=O)O)ccc21 (stereo partly specified),5670 (inactive)
19,CC(=O)Nc1ccccc1C(=O)OCC(=O)c1cccc2ccccc12,4440 (inactive)
20,NS(=O)(=O)c1ccc(CCNC(=O)c2ccc(Cl)c(S(=O)(=O)N3CCCCCC3)c2)cc1,4250 (inactive)
21,COc1cccc(CSc2nc3nc(C)cc(C)n3n2)c1,3360 (inactive)
22,Cc1ccc(NC(=O)CNCc2ccccn2)cc1S(=O)(=O)N(C)C,4460 (inactive)
23,CCCNC(=O)C1(C)CCN(C(=O)c2cc(F)ccc2C)C1 (stereo unspecified),3600 (inactive)

row,SMILES,fluorescence intensity
1,COc1ccc(S(=O)(=O)NCCCCOc2ccc(Cl)cc2)cc1,3450 (inactive)
2,CC(=O)c1ccc(-n2nnnc2SCC(=O)N2CCN(C(=O)c3ccco3)CC2)cc1,2310 (inactive)
3,Cc1ccc(-c2nc3c(C)cc(Br)cn3c2Cc2ccccc2)cc1,4960 (inactive)
4,CC1CCCN(S(=O)(=O)c2ccc(-c3ccc(=O)[nH]n3)o2)C1 (stereo unspecified),5950 (inactive)
5,c1ccc(Cc2c(-c3ccco3)nc3c4ccccc4ccn23)cc1,4810 (inactive)
6,O=C(CSc1ccc(-c2ccccc2)nn1)NCC1CCCO1 (stereo unspecified),3400 (inactive)
7,COc1ccccc1CCNC(=O)c1c(C)nn(CC(C)C)c1Cl,4680 (inactive)
8,O=C(O)C(=Cc1ccccc1[N+](=O)[O-])c1ccccc1,3020 (inactive)
9,CN(CC#CCC(c1ccccc1)c1ccccc1)C(C)(C)C,13300 (inactive)
10,COc1ccc(CNC(=O)CN2C(=O)NC3(CCCc4sccc43)C2=O)cc1 (stereo unspecified),5880 (inactive)
11,CCN(CC)c1ccc(NC(=O)CN2C(=O)NC3(CCc4ccccc43)C2=O)cc1 (stereo unspecified),8580 (inactive)
12,CC(C)COc1ccc(C(=O)NNC(=O)CCC(=O)c2cccs2)cc1,4110 (inactive)
13,CNN/C(N=Cc1ccc([N+](=O)[O-])s1)=N\S(=O)(=O)c1cc(C)c(Cl)cc1SCc1ccccc1,3540 (inactive)
14,CCOC(=O)C1=C(CN2CCc3ccccc32)NC(=O)NC1c1cccc([N+](=O)[O-])c1 (stereo unspecified),15000 (inactive)
15,COC(=O)c1ccccc1NC(=O)C1CC(=O)N(c2ccc(OC)cc2)C1 (stereo unspecified),3990 (inactive)
16,CC(=O)Nc1cnc(-c2ccc(O)cc2C)cn1,3960 (inactive)
17,CCOc1cc2[nH]c(=S)n(Cc3ccc(C(=O)NCCOC)cc3)c(=O)c2cc1OCC,20100 (active)
18,O=C(CNC(=O)COc1ccccc1)NCCc1ccccn1,3410 (inactive)
19,COc1ccc(CCCc2nnc(SCc3nc4ccccc4c(=O)[nH]3)n2C)cc1,4610 (inactive)
20,Cc1ccc2c(c1)N(CC(=O)NCCc1ccc(Cl)cc1)C(=O)c1cccnc1O2,5070 (inactive)
21,O=C(CCN1C(=O)c2ccccc2C1=O)C1=NN[C@@H]2C(=O)N(c3ccc(F)cc3)C(=O)[C@H]12,2580 (inactive)
22,CS(=O)(=O)c1ccc2c(c1)SC1=NC(=O)/C(=C/c3ccco3)C(=N)N12,20000 (active)
23,CCN(CC(=O)NCCc1ccccc1)S(=O)(=O)c1ccc(C)cc1,2180 (inactive)

row,SMILES,fluorescence intensity
1,O=C(NC(c1ccccc1)c1ccccc1)N1CCN(CCO)CC1,20400 (active)
2,O=C(NC1CCCCCCC1)c1cccs1,3700 (inactive)
3,COc1cc2ccccc2cc1C(=O)Nc1ccc(S(=O)(=O)Nc2cc(C)on2)cc1,18400 (active)
4,CCCCCn1nnnc1-c1nc2cc3ccccc3cc2[nH]c1=O,5190 (inactive)
5,O=C(NC1CCCCC1)C1CC(=O)N(CCc2ccccc2)C1 (stereo unspecified),21500 (active)
6,Cc1cc(C(=O)N2CCN(c3ccccn3)CC2)c(C)o1,21600 (active)
7,COC(=O)c1nc(NC(=O)c2ccccc2)n[nH]1,19900 (active)
8,Cc1nc(C(=O)Nc2ccc(Cl)cc2)sc1C1(C)CC(c2ccccc2)=NO1 (stereo unspecified),3390 (inactive)
9,Cc1cc(C)cc(NC(=O)CSCc2cnn(-c3ccccc3)c2-n2cccc2)c1,3720 (inactive)
10,Cc1ccc(Oc2ccc3c(c2)C(=O)N(c2cccc4cccnc24)C3=O)cc1,21000 (active)
11,CCCCCCNC(=O)CSc1nccn1Cc1ccccc1,9260 (inactive)
12,COC(=O)c1ccccc1NC(=O)C1CCN(S(=O)(=O)c2cc(OC)ccc2OC)CC1,16400 (active)
13,CCOc1cc2[nH]c(=S)n(CCCN3CCCC3=O)c(=O)c2cc1OCC,5800 (inactive)
14,N#Cc1c(NCCO)ccc([N+](=O)[O-])c1NCCO,3950 (inactive)
15,O=C(NC(=O)N1CCOCC1)c1ccccc1,9020 (inactive)
16,COc1ccc(CC(N)c2csc(NC(=O)Nc3ccc(C(C)C)cc3)n2)cc1 (stereo unspecified),3480 (inactive)
17,Cc1cc(C)nc(NNC2=CC(=O)CC(C)(C)C2)n1,2520 (inactive)
18,O=Cc1c(NCCCN2CCCC2=O)c2ccccc2[nH]c1=O,3940 (inactive)
19,Cc1ccc(C(O)c2ncc(-c3ccccc3F)[nH]2)cc1F (stereo unspecified),3620 (inactive)
20,Fc1ccc2nc(-c3ccccc3)nc(SCc3nnc(-c4ccccc4)o3)c2c1,4280 (inactive)
21,COc1ccc(OC)c(S(=O)(=O)NCCC(C)C)c1,4230 (inactive)
22,CC1(C(=O)NS(=O)(=O)c2cccc(OC(F)F)c2)CCN1C(=O)COc1ccc(Cl)cc1 (stereo unspecified),2870 (inactive)
